# From PubChem BioAssay (NCATS)
# Values joined by “and” are separate entries in the source; they are usually repeats but may differ in a detail not shown here. Equal values may be shown once. Records with an inconclusive call do not appear. Active and inactive are the calls of the source. Unless noted, calls come from the whole dose curve; as a rule, active = well fitted curve in the direction sought with a large enough effect; inconclusive = small, poorly fitted or top-dose-only effect, or another doubt; inactive = no such curve, though single readings can be large or run the other way.
# Tested on: not listed separately
# Test: Dual reporter qHTS for antagonist of Pregnane X Receptor (hPXR) against the NCATS DSHEA and TCM libraries: Fluorescence Readout (AID 1920061)
# Conditions: PXR dual reporter cells, antagonist mode; series mostly up to 40 µM; activity change, negative = inhibition: at the top concentration
# Outline: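 HepG2 hPXR-Luc, 2000 cells/well, charcoal-stripped FBS medium; 5 h attach; RIF 2 uM final; 24 h 37C/5% CO2; CellTiter-Fluor 1 h, fluor 405/540; ONE-Glo 30 min RT, lum.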
# Note: 0% is about no effect.
row,SMILES,"activity change, negative = inhibition"
1,C=CCc1ccc(OC)c(OC)c1,7.58% (inactive)
2,C=C(C)C1CC=C(C)C(O)C1 (centres undefined),9.1% (inactive)
3,CC(=O)O[C@@H]1CC[C@@]2(C)[C@@H](CC[C@]3(C)[C@@H]2C(=O)C=C2[C@@H]4[C@@H](C)[C@H](C)CC[C@]4(C)CC[C@]23C)[C@@]1(C)C(=O)O,26.7% (inactive)
4,CCCCCC(=O)O,-9.82% [at 68.2 µM] (inactive)
5,CC(C)(O)[C@@H]1CC[C@](C)([C@H]2[C@@H](O)C[C@@]3(C)[C@@H]4C[C@H](O)[C@H]5C(C)(C)[C@@H](O[C@@H]6OC[C@@H](O)[C@H](O)[C@H]6O[C@@H]6O[C@H](CO)[C@@H](O)[C@H](O)[C@H]6O)CC[C@@]56C[C@@]46CC[C@]23C)O1,6.98% (inactive)
6,O=C(/C=C/c1ccc(O)c(O)c1)OC1[C@H](O)CC(O)(C(=O)O)C[C@@H]1O (some centres undefined),-9.34% (inactive)
7,CCCCCCCCCCCC(=O)O,9.73% (inactive)
8,C=C(C)[C@H]1CC=C(CO)CC1,8.68% (inactive)
9,CCCCCCCC/C=C/CCCCCCCC(=O)O,16.4% (inactive)
10,CC1=C2[C@H]([C@@H](C)CC[C@@H]2/C=C(\C)C(=O)O)[C@@H](O)C1,7.49% (inactive)
11,CCCCCCCCC/C=C/C(=O)CCc1ccc(O)c(OC)c1,-2.7% (inactive)
12,CCCCCCCC/C=C/CCCCCCCCCC(=O)O,1.4% (inactive)

# Target: Nuclear receptor subfamily 1 group I member 2 (Rattus norvegicus) (UniProt Q9R1A7)
# Test: qHTS assay for small molecule activators of the rat pregnane X receptor (rPXR) signaling pathway (AID 651751; call rule not given here)
# Conditions: rPXR reporter cells, luciferase (One-Glo), 24 h
# Nuclear receptor subfamily 1 group I member 2 (Rattus norvegicus), sequence (Q9R1A7 whole entry, looked up): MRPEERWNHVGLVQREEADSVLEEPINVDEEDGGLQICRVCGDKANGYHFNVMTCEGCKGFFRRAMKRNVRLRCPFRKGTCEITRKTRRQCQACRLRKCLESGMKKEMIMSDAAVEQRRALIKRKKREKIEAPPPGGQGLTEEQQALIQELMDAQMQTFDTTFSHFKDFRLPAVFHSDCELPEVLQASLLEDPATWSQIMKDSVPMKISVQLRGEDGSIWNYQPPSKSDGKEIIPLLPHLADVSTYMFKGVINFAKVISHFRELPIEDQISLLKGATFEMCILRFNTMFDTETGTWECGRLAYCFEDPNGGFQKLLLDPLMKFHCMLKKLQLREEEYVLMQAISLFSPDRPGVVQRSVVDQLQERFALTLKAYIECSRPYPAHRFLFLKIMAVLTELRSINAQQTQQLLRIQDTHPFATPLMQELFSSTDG
row,SMILES,max response
1,C=CCc1ccc(OC)c(OC)c1,-0.697% (inactive) and 1.19% (inactive)
2,C=C(C)C1CC=C(C)C(O)C1 (centres undefined),2.42% (inactive)
3,CC1=C2[C@H](/C=C(\C)C(=O)O)CC[C@@H](C)[C@H]2CC1,-3.01% (inactive)
4,CCCCCCCCCCCC(=O)O,-4.75% (inactive) and -1.77% (inactive)

# Tested on: not listed separately
# Test: qHTS assay for small molecule activators of the human pregnane X receptor (PXR) signaling pathway (AID 720659; call rule not given here)
# Conditions: DPX-2 HepG2 CYP3A4-luciferase, 24 h; series mostly up to 92.3 µM; activation: at the top concentration
SMILES,outcome,activation
C=CCc1ccc(OC)c(OC)c1,inactive,
C=C(C)C1CC=C(C)C(O)C1 (centres undefined),,-4.53% (inactive)
CC1=C2[C@H](/C=C(\C)C(=O)O)CC[C@@H](C)[C@H]2CC1,,18.5% (inactive)
